± gives the standard deviation of the averaged measurements. Targets with the largest changes are over-represented here; the source holds about 6,200 in all.

Common to all, as to test: NP40-soluble protein abundance relative to vehicle (solubility fold change) (ratio); higher = more soluble protein in presence of AMP-PNP
In one test the target is T1, A0A0A0MSG2|J3KNW4|Q14192 (UniProt Q14192).
T1 sequence (whole entry): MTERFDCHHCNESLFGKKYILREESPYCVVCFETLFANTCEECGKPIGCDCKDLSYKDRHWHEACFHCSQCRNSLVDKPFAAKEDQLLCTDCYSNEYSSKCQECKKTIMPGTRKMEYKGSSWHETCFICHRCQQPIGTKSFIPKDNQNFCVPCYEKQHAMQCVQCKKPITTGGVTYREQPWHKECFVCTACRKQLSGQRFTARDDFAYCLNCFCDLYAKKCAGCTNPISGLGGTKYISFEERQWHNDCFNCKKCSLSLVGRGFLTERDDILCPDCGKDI
The gist of the method: (§1)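 Eight concentrations, 0.1 to 10 mM, were tested on Jurkat crude lysate for 10 min at room temperature and then 3 min at 37 °C, in three independent experiments. The lysate was solubilised with 0.8% NP40 and benzonase, ultracentrifuged, and the supernatant TMT-labelled for LC-MS/MS. Each value is the fold change against the detergent-processed vehicle in its own replicate, from vsn-normalised intensities.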

In a further test the target is T2, A0A0U1RRH6|O94880 (UniProt O94880).
T2 sequence (whole entry): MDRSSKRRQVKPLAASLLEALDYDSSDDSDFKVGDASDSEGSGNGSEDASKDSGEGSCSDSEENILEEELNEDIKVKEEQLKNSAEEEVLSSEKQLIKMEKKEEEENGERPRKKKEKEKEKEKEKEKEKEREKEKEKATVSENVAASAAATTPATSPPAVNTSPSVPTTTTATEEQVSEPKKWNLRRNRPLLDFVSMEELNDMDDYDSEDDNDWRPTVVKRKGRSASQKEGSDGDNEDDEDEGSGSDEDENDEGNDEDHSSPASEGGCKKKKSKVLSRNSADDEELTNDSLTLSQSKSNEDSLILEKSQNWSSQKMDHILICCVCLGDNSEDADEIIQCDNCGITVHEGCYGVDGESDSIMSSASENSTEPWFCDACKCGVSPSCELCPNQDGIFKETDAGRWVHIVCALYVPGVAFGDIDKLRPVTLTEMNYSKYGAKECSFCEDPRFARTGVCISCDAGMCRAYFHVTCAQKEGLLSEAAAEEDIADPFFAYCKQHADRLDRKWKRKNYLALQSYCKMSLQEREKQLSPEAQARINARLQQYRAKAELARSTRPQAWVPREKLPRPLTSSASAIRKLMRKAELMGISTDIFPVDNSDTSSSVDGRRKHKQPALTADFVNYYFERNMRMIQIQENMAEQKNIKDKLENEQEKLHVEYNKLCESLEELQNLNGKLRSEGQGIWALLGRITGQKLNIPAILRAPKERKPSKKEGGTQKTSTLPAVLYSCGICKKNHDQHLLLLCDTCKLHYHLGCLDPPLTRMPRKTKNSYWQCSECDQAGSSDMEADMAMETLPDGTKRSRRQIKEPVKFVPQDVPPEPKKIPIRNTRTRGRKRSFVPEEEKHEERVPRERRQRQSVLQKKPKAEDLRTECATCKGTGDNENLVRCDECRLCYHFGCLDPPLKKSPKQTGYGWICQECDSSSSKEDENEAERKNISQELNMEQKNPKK
The gist of the method: as §1

For the next test, the target named is T3, ACOX3 (UniProt O15254).
T3 sequence (whole entry): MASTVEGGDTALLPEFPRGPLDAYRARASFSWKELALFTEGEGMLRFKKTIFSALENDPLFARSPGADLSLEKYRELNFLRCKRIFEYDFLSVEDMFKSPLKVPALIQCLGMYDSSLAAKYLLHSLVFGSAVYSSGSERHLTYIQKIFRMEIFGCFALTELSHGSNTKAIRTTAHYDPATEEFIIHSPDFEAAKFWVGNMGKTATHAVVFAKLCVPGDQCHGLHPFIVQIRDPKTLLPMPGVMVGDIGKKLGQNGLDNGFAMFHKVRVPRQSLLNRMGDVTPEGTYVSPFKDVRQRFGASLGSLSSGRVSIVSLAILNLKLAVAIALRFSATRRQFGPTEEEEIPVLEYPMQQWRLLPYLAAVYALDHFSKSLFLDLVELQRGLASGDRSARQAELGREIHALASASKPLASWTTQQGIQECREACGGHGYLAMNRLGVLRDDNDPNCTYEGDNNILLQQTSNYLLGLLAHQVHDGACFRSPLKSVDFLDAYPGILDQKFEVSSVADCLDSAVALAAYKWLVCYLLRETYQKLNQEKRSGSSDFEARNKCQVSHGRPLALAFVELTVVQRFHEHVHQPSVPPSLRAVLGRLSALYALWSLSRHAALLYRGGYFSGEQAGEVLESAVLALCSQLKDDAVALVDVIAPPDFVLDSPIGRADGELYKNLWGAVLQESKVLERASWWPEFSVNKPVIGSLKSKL
In a few lines:
as §1

Another test deals with T4, C9JI46|Q8N3X6|Q8N3X6-3 (UniProt Q8N3X6).
T4 sequence (whole entry): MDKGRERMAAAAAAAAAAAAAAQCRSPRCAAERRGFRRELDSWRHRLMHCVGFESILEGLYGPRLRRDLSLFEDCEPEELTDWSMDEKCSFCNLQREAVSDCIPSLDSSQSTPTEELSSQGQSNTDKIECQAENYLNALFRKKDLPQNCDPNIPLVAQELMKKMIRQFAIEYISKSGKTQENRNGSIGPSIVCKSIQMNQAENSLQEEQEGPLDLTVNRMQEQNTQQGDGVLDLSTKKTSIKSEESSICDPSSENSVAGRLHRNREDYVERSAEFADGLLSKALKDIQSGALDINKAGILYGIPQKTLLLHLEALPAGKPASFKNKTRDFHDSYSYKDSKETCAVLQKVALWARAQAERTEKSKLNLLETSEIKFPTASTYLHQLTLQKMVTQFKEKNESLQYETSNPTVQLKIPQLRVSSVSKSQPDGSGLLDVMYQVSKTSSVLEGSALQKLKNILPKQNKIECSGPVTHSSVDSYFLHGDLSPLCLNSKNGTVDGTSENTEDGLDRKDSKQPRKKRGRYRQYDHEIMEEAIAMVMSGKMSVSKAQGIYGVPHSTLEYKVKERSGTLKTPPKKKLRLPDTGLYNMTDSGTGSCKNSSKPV
The gist of the method: as §1

Regarding `Nc1ncnc2c1ncn2[C@@H]1O[C@H](COP(=O)(O)OP(=O)(O)NP(=O)(O)O)[C@@H](O)[C@H]1O` [adenylyl imidodiphosphate], the NP40-soluble protein abundance in the test with A0A0A0MSG2|J3KNW4|Q14192 (concentration: 1mM) came out at 0.991 ± 0.05; in the test with A0A0A0MSG2|J3KNW4|Q14192 (concentration: 2mM) it was 0.988 ± 0.09; in the test with A0A0A0MSG2|J3KNW4|Q14192 (concentration: 4mM), 1.02 ± 0.048; in the test with A0A0A0MSG2|J3KNW4|Q14192 (concentration: 6mM) it was 0.966 ± 0.036; with A0A0A0MSG2|J3KNW4|Q14192 (concentration: 8mM), 0.979 ± 0.083; with A0A0A0MSG2|J3KNW4|Q14192 (concentration: 10mM), 0.947 ± 0.035. Moreover, the NP40-soluble protein abundance with A0A0U1RRH6|O94880 (concentration: 1mM) was 1.02 ± 0.036; in the test with A0A0U1RRH6|O94880 (concentration: 2mM), 1.07 ± 0.03; with A0A0U1RRH6|O94880 (concentration: 4mM), 1.14 ± 0.025; in the test with A0A0U1RRH6|O94880 (concentration: 6mM), 1.21 ± 0.017; with A0A0U1RRH6|O94880 (concentration: 8mM), 1.27 ± 0.035; with A0A0U1RRH6|O94880 (concentration: 10mM), 1.36 ± 0.092. Moreover, the NP40-soluble protein abundance in the test with ACOX3 (concentration: 1mM) stood at 0.977 ± 0.053; with ACOX3 (concentration: 2mM) it was 0.928 ± 0.076; with ACOX3 (concentration: 4mM) it was 0.967 ± 0.031; in the test with ACOX3 (concentration: 6mM), 0.957 ± 0.057; with ACOX3 (concentration: 8mM), 0.972 ± 0.07; with ACOX3 (concentration: 10mM), 0.918 ± 0.089. In addition, the NP40-soluble protein abundance with C9JI46|Q8N3X6|Q8N3X6-3 (concentration: 1mM) came out at 0.985 ± 0.021; with C9JI46|Q8N3X6|Q8N3X6-3 (concentration: 2mM), 1.024 ± 0.0091; in the test with C9JI46|Q8N3X6|Q8N3X6-3 (concentration: 4mM), 1.01 ± 0.058; with C9JI46|Q8N3X6|Q8N3X6-3 (concentration: 6mM) it was 0.992 ± 0.017; in the test with C9JI46|Q8N3X6|Q8N3X6-3 (concentration: 8mM) it was 0.952 ± 0.014; with C9JI46|Q8N3X6|Q8N3X6-3 (concentration: 10mM), 1 ± 0.039.

Values taken from the supplement of paper PMC6411743.
